# Screening results from PubChem BioAssay.
# Compounds with a hit are over-represented: about 3.4% of the library has one in this group of screens.
# ssDAF-12 act = S. stercoralis DAF-12 activation, primary screen; hit rate 1% among 370,000; HEK293 ssDAF-12/GRIP1 lit1-tk-luc reporter, luminescence; % of 3 µM dafachronic acid response; activation, % at 6.8 µM; AID 652126;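 active means activation above the mean over all tested compounds plus 3 SD, cut at about 0.9% in these data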;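 further: 0% = DMSO-only wells and 100% = 3 µM delta7-dafachronic acid wells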
# APP 5'UTR act = activates APP 5'UTR luciferase reporter; SH-SY5Y APP 5'UTR luciferase reporter, luminescence; zero percent = DMSO vehicle wells; activation, % at 2 µM; hit rate 1% among 190,000; AID 1276;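 active means activation above a set limit, based on mean plus 3 SD of controls, cut at about 140% in these data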
# hcDAF-12 act = H. contortus DAF-12 activation, primary screen; HEK293 hcDAF-12 lit1-tk-luc reporter, luminescence; 0% DMSO, 100% Δ7-dafachronic acid; activation, % at 6.8 µM; hit rate 1.4% among 370,000; AID 652067;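 active means activation above the mean of all tested compounds plus 3 SD, cut at about 5.5% in these data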;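 further: 100% = response to 3 µM Δ7-dafachronic acid high control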
# hgDAF12 agonist = activates the H. glycines DAF-12 receptor ligand-binding domain | HEK293 GAL4-hgDAF12 UAS-luciferase reporter, agonist luminescence; normalized to butyrate control | activation, % at 6.8 µM | hit rate 1.8% among 370,000;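 active means activation above a cutoff set at the mean of all screened compounds plus 3 SD, cut at about 10% in these data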;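 further: 0% = DMSO wells and 100% = sodium butyrate wells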
# NF-kB neuron act = compounds increasing NF-kB expression in human neuronal cells | fold change at 12.5 µM | AID 1239 | NF-kB reporter expression; stronger effect = higher value | hit rate 1.6% among 190,000; in the data active means fold change above about 3.3
# Active calls of the source: *; nt = not tested or not shown.
SMILES,ssDAF-12 act,APP 5'UTR act,hcDAF-12 act,hgDAF12 agonist,NF-kB neuron act
O=C(CCNc1cccc(Cl)c1)c1cccs1,1.4*,2,3,5,1.7
Cc1ccc(-c2nc(CS(=O)(=O)CC(=O)NCCCN(Cc3ccccc3)C(C)C)c(C)o2)cc1,-1,nt,-1,1,nt
Cc1cnc(NC(=O)CCN2C(=O)C3CCCCC3C2=O)s1 (stereo not drawn),-1,9,-1,2,1.2
Cc1ccc(NC(=O)NCCN2C(=O)C3C4C=CC(C4)C3C2=O)cc1 (stereo not drawn),-1,nt,6.5*,10,1.8
Cn1[nH]c(C(F)(F)F)c(C=Nc2ccc(Cl)cc2)c1=O,0,182*,3,10,1.2
COc1ccccc1NC(=O)N(C)C[C@H]1Oc2ncc(Br)cc2C(=O)N([C@H](C)CO)C[C@H]1C,1.1*,nt,2,5,nt
O=C(C1CCCN(S(=O)(=O)c2ccc(F)cc2)C1)N1CCN(Cc2ccccc2)CC1 (stereo not drawn),-2,nt,1,-1,nt
COc1ccc(C(=O)c2ccccc2)cc1,16*,-2,2,0,1.6
COc1ccc(C(=O)n2cnc3ccccc32)cc1[N+](=O)[O-],1.4*,nt,5,4,nt
Cc1ccc(N2/C(=N/c3nc(C)cc(C)n3)NC(=O)CC2C(=O)O)cc1 (stereo not drawn),0,-16,5.8*,3,0.96
COc1cc(/C=N/NC(=O)c2cccc([N+](=O)[O-])c2)ccc1OCc1ccccc1,-2,14,0,0,1.2
Cc1cc(C(=O)N/N=C/c2ccc[nH]2)n[nH]1,-1,-5,0,1,4.4*
CCCNC(=O)c1ccc2c(c1)S(=O)(=O)c1ccccc1C2=O,-1,nt,-1,-1,nt
O=C1N=C(N2CCOCC2)S/C1=C1\C(=O)N(Cc2ccccc2)c2ccccc21,-1,380*,1,4,1.4
CC(=O)c1ccc(NS(=O)(=O)c2ccc(C)cc2)cc1,0,2,-1,-1,1.2
CC(C)(O)c1cc(=O)sc2nc3ccccc3n12,-1,78,4,9,3.6*
CCOC(=O)n1ccc(C(=O)Nc2ccccc2F)n1,-1,-6,0,5,1.4
C=CCN1C(=O)[C@H](CC(=O)N2CCCCC2)[C@@]2(C(=O)OCC)CCCC=C12,-1,nt,-1,1,nt
Cc1cccc(CN2CCN(C3CN(Cc4cn(Cc5ccc(C(F)(F)F)cc5)nn4)S(=O)(=O)C3)CC2)c1 (stereo not drawn),-2,nt,-3,-1,nt
COc1cccc(N(C)C(=O)[C@@H](C2CC2)[C@@H](O)c2ccc(C(C)=O)cc2)c1,-1,nt,0,0,nt
O=C(/C=C/c1ccco1)NCc1ccc2c(c1)OCO2,-2,9,0,2,1.1
COc1cccc(NC(=O)Nc2cccc(C)n2)c1,0,nt,1,12*,nt
Cc1ccccc1CN1CCCCC(NC(=O)c2cccc(C(F)(F)F)c2)C1=O (stereo not drawn),-2,nt,-3,-1,nt
Fc1ccc(F)c(C2=NNC(=NCC3CCCO3)SC2)c1 (stereo not drawn),0,14,5,12*,1.2
COC(=O)C[C@@H]1CC[C@@H]2[C@@H](COc3ccc(NC(=O)Nc4cccc(Cl)c4)cc3C(=O)N2C)O1,-1,nt,-4,-2,nt
SMILES,ssDAF-12 act,APP 5'UTR act,hcDAF-12 act,hgDAF12 agonist,NF-kB neuron act
O=[N+]([O-])c1ccc(CSc2nc3ccccc3o2)cc1,1,177*,4,12*,5*
CC(=O)Nc1sc(N/N=C\c2ccccc2)nc1-c1cccs1,1.7*,15,6.2*,10,1.1
CC(C)(C)C(=O)Nc1ccc(C(=O)OC2CCCCC2)cc1,nt,133,nt,nt,3.6*
Oc1nc(Nc2ccc(F)cc2)sc1/C=C1\C=Nc2ccccc21,0,nt,1,-2,nt
CCOC(=O)C1(Cc2cccc(OC)c2)CCCN(C(=O)CNC(C)=O)C1 (stereo not drawn),0,nt,3,13*,nt
CCn1c(COc2ccc(C)cc2)nnc1SCC(=O)Nc1ccc(C(=O)OC)cc1,-2,nt,1,3,nt
COc1ccc(OCCN(C)Cc2c(O)ccc3ccccc23)cc1,0,nt,6.0*,-1,nt
O=C(Nc1ccc(Br)cc1)NC1CCCCCCC1,0,nt,1,11*,nt
COc1ccccc1OCCNC(=O)CNC(=O)c1ccc2c(c1)OCO2,-1,nt,1,-1,nt
Cc1noc(C(=O)Nc2cccc(O)c2)c1Cl,0,nt,5.6*,4,nt
Cc1ccccc1NC(=O)c1ccc2c(c1)N(C)CCS2,-1,nt,2,12*,nt
FC(F)(F)c1cccc(N2CCN(C3=Nc4ccccc4Sc4ccccc43)CC2)c1,-1,nt,-3,3,nt
CC(=O)c1cc(-c2ccc(Oc3ccccc3)cc2)c(=O)n2c1CCC2,-2,nt,-1,-6,nt
CC(=O)NCCC(=O)N1CCc2c([nH]c3ccccc23)C1c1cccc(Cl)c1 (stereo not drawn),-1,2,4,-1,0.84
O=C(CSc1nc2ccccc2o1)NCC(=O)c1ccccc1,-1,0,0,-2,1.3
Cc1ccc(C(=O)N2CCC(C)CC2)cc1C,2.2*,-1,-1,4,1.4
NC(=O)COc1ccccc1,1.2*,nt,1,1,nt
Cc1cccc(NC(=O)c2onc3c2CCCC3)n1,0,158*,5,13*,2.5
O=C(O)Cc1sc(Nc2ccc(F)cc2)nc1-c1cccs1,0,26,3,15*,1.6
Cc1sc(N/N=C/C=C/c2ccccc2)nc1-c1ccccc1,-1,34,6.0*,4,0.99
CC(C)CNC(=O)OCc1cn(Cc2cccc(C(F)(F)F)c2)nn1,0,nt,0,-4,nt
CCOC(=O)c1csc(NC(=O)C2CCCN(S(=O)(=O)c3ccc(C)cc3)C2)n1 (stereo not drawn),-2,nt,-3,-3,nt
COc1ccccc1N1CCN(/N=C/c2cc(OC)c(O)c(OC)c2)CC1,-1,-9,-2,3,1.1
O=C(Nc1nccs1)c1ccc(Br)o1,-1,41,5.8*,8,1.4
C/C(=N\NC(=O)C(O)c1ccccc1)c1ccc(Cl)cc1 (stereo not drawn),1.4*,nt,-1,-1,nt
SMILES,ssDAF-12 act,APP 5'UTR act,hcDAF-12 act,hgDAF12 agonist,NF-kB neuron act
C[C@H]1[C@@H](NC(=O)C2CCOC2)CC[C@@]23CCCN2C(=O)CCC[C@@H]13 (stereo partly drawn),-2,nt,-2,-2,nt
O=C(N/N=C1\C2CN3CCN(C2)CC1(c1ccccc1)C3)c1ccc(F)cc1,-2,-8,-1,10,1.2
O=S1(=O)c2ccc(N3CCN(Cc4ccccc4F)CC3)cc2Oc2ccccc2CN1Cc1cn(Cc2ccc(F)cc2)nn1,-2,nt,-4,0,nt
Clc1ccc2oc(-c3ccccc3)cc(=NCCCN3CCOCC3)c2c1,0,70,4,16*,1.8
O=C1NC(=Nc2ccc3ccccc3c2)S/C1=C/c1ccco1,2.0*,19,4,7,1.1
CN=C1S/C(=C/c2cc(C)n(-c3cc(C)ccc3OC)c2C)C(=O)N1C,-2,nt,-3,-3,nt
